# Whole data set: some 16,000 sequences, median “rpm ratio (pull-down/input)” near 0.94, cut for the highest 2% near 1.7. This excerpt belongs to a sample that is enriched for the highest values.
# Biological target: T1, MBP-FoxP1dN (Mus musculus, UniProt P58462 326-579)
# T1 sequence: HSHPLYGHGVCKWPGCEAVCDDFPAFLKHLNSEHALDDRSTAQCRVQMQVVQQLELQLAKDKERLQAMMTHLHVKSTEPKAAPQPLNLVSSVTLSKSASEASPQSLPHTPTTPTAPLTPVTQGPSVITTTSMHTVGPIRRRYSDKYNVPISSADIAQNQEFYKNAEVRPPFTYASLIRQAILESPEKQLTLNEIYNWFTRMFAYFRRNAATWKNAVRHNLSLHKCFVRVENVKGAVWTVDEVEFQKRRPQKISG
# Experiment: PD-seq (MBP pull-down with sequencing); 20 mM Tris-HCl pH 7.5, 100 mM NaCl, 1.5 mM MgCl2, 0.4 uM protein, 0.1 uM dsDNA library, 30 min, room temperature, amylose pull-down; high values mean tight binding
# Details: protein: recombinant; tags: His6-MBP; chain copies: 2; dsDNA, one strand shown
# Method in brief: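 His6-MBP-tagged mouse FoxP3 or FoxP1 fragment lacking the N-terminus, expressed in E. coli, was mixed at 0.4 µM with 0.1 µM Klenow-filled double-stranded degenerate DNA library. Incubation was 30 min at room temperature in Tris pH 7.5 buffer with NaCl and MgCl2. Complexes were caught on amylose resin and washed three times; DNA was released with proteinase K, PCR-barcoded and Illumina-sequenced. Binding is reads-per-million enrichment, pull-down over input, with replicates pooled.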
row,Sequence,binding signal
1,GATGATTGTTCTCCCAGCTGATGAATTTTTTGTTTCGAGTAAACAAATTTTCCTAATCTTTCTGTTCAAGCGCCATCTAC,1.13 RPM ratio (pull-down/input)
2,GATGATTGTTCTCCCAGCTGATGAATTGATGACTTCGAGTAAACAAATTTTCCTAATCTTTCTGTTCAAGCGCCATCTAC,0.994 RPM ratio (pull-down/input)
3,GATGATTGTTCTCCCAGCTGATGAATTTCCTATTTCGAGTAAACAAATTTTCCTAATCTTTCTGTTCAAGCGCCATCTAC,0.887 RPM ratio (pull-down/input)
4,GATGATTGTTCTCCCAGCTGATGAATTAAAGCGCTCGAGTAAACAAATTTTCCTAATCTTTCTGTTCAAGCGCCATCTAC,0.953 RPM ratio (pull-down/input)
5,GATGATTGTTCTCCCAGCTGATGAATTCCATGTGTCGAGTAAACAAATTTTCCTAATCTTTCTGTTCAAGCGCCATCTAC,0.939 RPM ratio (pull-down/input)
6,GATGATTGTTCTCCCAGCTGATGAATTCAATAGATCGAGTAAACAAATTTTCCTAATCTTTCTGTTCAAGCGCCATCTAC,0.887 RPM ratio (pull-down/input)
7,GATGATTGTTCTCCCAGCTGATGAATTCAGGCGGTCGAGTAAACAAATTTTCCTAATCTTTCTGTTCAAGCGCCATCTAC,0.783 RPM ratio (pull-down/input)
8,GATGATTGTTCTCCCAGCTGATGAATTGTCAATATCGAGTAAACAAATTTTCCTAATCTTTCTGTTCAAGCGCCATCTAC,2.23 RPM ratio (pull-down/input)
9,GATGATTGTTCTCCCAGCTGATGAATTATATCTATCGAGTAAACAAATTTTCCTAATCTTTCTGTTCAAGCGCCATCTAC,0.985 RPM ratio (pull-down/input)
10,GATGATTGTTCTCCCAGCTGATGAATTTCAGTCATCGAGTAAACAAATTTTCCTAATCTTTCTGTTCAAGCGCCATCTAC,1 RPM ratio (pull-down/input)
11,GATGATTGTTCTCCCAGCTGATGAATTTGTTTAGTCGAGTAAACAAATTTTCCTAATCTTTCTGTTCAAGCGCCATCTAC,2.24 RPM ratio (pull-down/input)
12,GATGATTGTTCTCCCAGCTGATGAATTTCTTTGCTCGAGTAAACAAATTTTCCTAATCTTTCTGTTCAAGCGCCATCTAC,0.931 RPM ratio (pull-down/input)
13,GATGATTGTTCTCCCAGCTGATGAATTTCACCATTCGAGTAAACAAATTTTCCTAATCTTTCTGTTCAAGCGCCATCTAC,0.883 RPM ratio (pull-down/input)
14,GATGATTGTTCTCCCAGCTGATGAATTATTCTAATCGAGTAAACAAATTTTCCTAATCTTTCTGTTCAAGCGCCATCTAC,1.2 RPM ratio (pull-down/input)
15,GATGATTGTTCTCCCAGCTGATGAATTAAAGCAATCGAGTAAACAAATTTTCCTAATCTTTCTGTTCAAGCGCCATCTAC,1.32 RPM ratio (pull-down/input)
16,GATGATTGTTCTCCCAGCTGATGAATTTGATGACTCGAGTAAACAAATTTTCCTAATCTTTCTGTTCAAGCGCCATCTAC,0.974 RPM ratio (pull-down/input)
17,GATGATTGTTCTCCCAGCTGATGAATTGCCTAAGTCGAGTAAACAAATTTTCCTAATCTTTCTGTTCAAGCGCCATCTAC,0.889 RPM ratio (pull-down/input)
18,GATGATTGTTCTCCCAGCTGATGAATTGTTAGTATCGAGTAAACAAATTTTCCTAATCTTTCTGTTCAAGCGCCATCTAC,1.76 RPM ratio (pull-down/input)
19,GATGATTGTTCTCCCAGCTGATGAATTATGAATATCGAGTAAACAAATTTTCCTAATCTTTCTGTTCAAGCGCCATCTAC,1.07 RPM ratio (pull-down/input)
20,GATGATTGTTCTCCCAGCTGATGAATTGCTATTGTCGAGTAAACAAATTTTCCTAATCTTTCTGTTCAAGCGCCATCTAC,2.28 RPM ratio (pull-down/input)
21,GATGATTGTTCTCCCAGCTGATGAATTTACGTAATCGAGTAAACAAATTTTCCTAATCTTTCTGTTCAAGCGCCATCTAC,1.82 RPM ratio (pull-down/input)

row,Sequence,binding signal
1,GATGATTGTTCTCCCAGCTGATGAATTTCTGTCGTCGAGTAAACAAATTTTCCTAATCTTTCTGTTCAAGCGCCATCTAC,0.96 RPM ratio (pull-down/input)
2,GATGATTGTTCTCCCAGCTGATGAATTCATCGTGTCGAGTAAACAAATTTTCCTAATCTTTCTGTTCAAGCGCCATCTAC,0.891 RPM ratio (pull-down/input)
3,GATGATTGTTCTCCCAGCTGATGAATTATATTTTTCGAGTAAACAAATTTTCCTAATCTTTCTGTTCAAGCGCCATCTAC,1.61 RPM ratio (pull-down/input)
4,GATGATTGTTCTCCCAGCTGATGAATTTGTGATTTCGAGTAAACAAATTTTCCTAATCTTTCTGTTCAAGCGCCATCTAC,1.41 RPM ratio (pull-down/input)
5,GATGATTGTTCTCCCAGCTGATGAATTTGTATTGTCGAGTAAACAAATTTTCCTAATCTTTCTGTTCAAGCGCCATCTAC,2.88 RPM ratio (pull-down/input)
6,GATGATTGTTCTCCCAGCTGATGAATTTGTTCTTTCGAGTAAACAAATTTTCCTAATCTTTCTGTTCAAGCGCCATCTAC,1.3 RPM ratio (pull-down/input)
7,GATGATTGTTCTCCCAGCTGATGAATTAGTGTTGTCGAGTAAACAAATTTTCCTAATCTTTCTGTTCAAGCGCCATCTAC,2.53 RPM ratio (pull-down/input)
8,GATGATTGTTCTCCCAGCTGATGAATTTAGTATTTCGAGTAAACAAATTTTCCTAATCTTTCTGTTCAAGCGCCATCTAC,1.24 RPM ratio (pull-down/input)
9,GATGATTGTTCTCCCAGCTGATGAATTTCTTTGTTCGAGTAAACAAATTTTCCTAATCTTTCTGTTCAAGCGCCATCTAC,0.994 RPM ratio (pull-down/input)
10,GATGATTGTTCTCCCAGCTGATGAATTGTTTATATCGAGTAAACAAATTTTCCTAATCTTTCTGTTCAAGCGCCATCTAC,2.47 RPM ratio (pull-down/input)
11,GATGATTGTTCTCCCAGCTGATGAATTAGATTTCTCGAGTAAACAAATTTTCCTAATCTTTCTGTTCAAGCGCCATCTAC,0.85 RPM ratio (pull-down/input)
12,GATGATTGTTCTCCCAGCTGATGAATTTATATTTTCGAGTAAACAAATTTTCCTAATCTTTCTGTTCAAGCGCCATCTAC,2.37 RPM ratio (pull-down/input)
13,GATGATTGTTCTCCCAGCTGATGAATTTGGTGTGTCGAGTAAACAAATTTTCCTAATCTTTCTGTTCAAGCGCCATCTAC,1 RPM ratio (pull-down/input)
14,GATGATTGTTCTCCCAGCTGATGAATTGCGTACCTCGAGTAAACAAATTTTCCTAATCTTTCTGTTCAAGCGCCATCTAC,1.09 RPM ratio (pull-down/input)
15,GATGATTGTTCTCCCAGCTGATGAATTAACAATATCGAGTAAACAAATTTTCCTAATCTTTCTGTTCAAGCGCCATCTAC,1.87 RPM ratio (pull-down/input)
16,GATGATTGTTCTCCCAGCTGATGAATTGTTGATATCGAGTAAACAAATTTTCCTAATCTTTCTGTTCAAGCGCCATCTAC,2.16 RPM ratio (pull-down/input)
17,GATGATTGTTCTCCCAGCTGATGAATTATTTTATTCGAGTAAACAAATTTTCCTAATCTTTCTGTTCAAGCGCCATCTAC,1.22 RPM ratio (pull-down/input)
18,GATGATTGTTCTCCCAGCTGATGAATTTTCCACTTCGAGTAAACAAATTTTCCTAATCTTTCTGTTCAAGCGCCATCTAC,0.903 RPM ratio (pull-down/input)
19,GATGATTGTTCTCCCAGCTGATGAATTACTAACATCGAGTAAACAAATTTTCCTAATCTTTCTGTTCAAGCGCCATCTAC,1.77 RPM ratio (pull-down/input)
20,GATGATTGTTCTCCCAGCTGATGAATTTCTACATTCGAGTAAACAAATTTTCCTAATCTTTCTGTTCAAGCGCCATCTAC,0.939 RPM ratio (pull-down/input)

# — article PMC12820563, “FoxP3 forms a head-to-head dimer in vivo and stabilizes its multimerization on adjacent microsatellites”
